Measurements from PubChem BioAssay.
Calls of active or inactive are those of the source.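 The calls were made as follows: active = mean inhibition over 43.08%, the solvent-only control mean plus 3 SD; inactive = the rest.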

target: Nuclear receptor coactivator 3 (Homo sapiens) (UniProt Q9Y6Q9); experiment: NCOA3 GAL4-fusion reporter inhibition – cell-based, luminescence, quadruplicate, confirmation (AID 588792); details: HEK293 GAL4-SRC3 luciferase reporter, at 3.6 µM, active compounds read high;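 also: 0% = DMSO treated cells and 100% = gossypol at 36 µM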
Sequence (Q9Y6Q9 whole entry, looked up, the tested form may be a part): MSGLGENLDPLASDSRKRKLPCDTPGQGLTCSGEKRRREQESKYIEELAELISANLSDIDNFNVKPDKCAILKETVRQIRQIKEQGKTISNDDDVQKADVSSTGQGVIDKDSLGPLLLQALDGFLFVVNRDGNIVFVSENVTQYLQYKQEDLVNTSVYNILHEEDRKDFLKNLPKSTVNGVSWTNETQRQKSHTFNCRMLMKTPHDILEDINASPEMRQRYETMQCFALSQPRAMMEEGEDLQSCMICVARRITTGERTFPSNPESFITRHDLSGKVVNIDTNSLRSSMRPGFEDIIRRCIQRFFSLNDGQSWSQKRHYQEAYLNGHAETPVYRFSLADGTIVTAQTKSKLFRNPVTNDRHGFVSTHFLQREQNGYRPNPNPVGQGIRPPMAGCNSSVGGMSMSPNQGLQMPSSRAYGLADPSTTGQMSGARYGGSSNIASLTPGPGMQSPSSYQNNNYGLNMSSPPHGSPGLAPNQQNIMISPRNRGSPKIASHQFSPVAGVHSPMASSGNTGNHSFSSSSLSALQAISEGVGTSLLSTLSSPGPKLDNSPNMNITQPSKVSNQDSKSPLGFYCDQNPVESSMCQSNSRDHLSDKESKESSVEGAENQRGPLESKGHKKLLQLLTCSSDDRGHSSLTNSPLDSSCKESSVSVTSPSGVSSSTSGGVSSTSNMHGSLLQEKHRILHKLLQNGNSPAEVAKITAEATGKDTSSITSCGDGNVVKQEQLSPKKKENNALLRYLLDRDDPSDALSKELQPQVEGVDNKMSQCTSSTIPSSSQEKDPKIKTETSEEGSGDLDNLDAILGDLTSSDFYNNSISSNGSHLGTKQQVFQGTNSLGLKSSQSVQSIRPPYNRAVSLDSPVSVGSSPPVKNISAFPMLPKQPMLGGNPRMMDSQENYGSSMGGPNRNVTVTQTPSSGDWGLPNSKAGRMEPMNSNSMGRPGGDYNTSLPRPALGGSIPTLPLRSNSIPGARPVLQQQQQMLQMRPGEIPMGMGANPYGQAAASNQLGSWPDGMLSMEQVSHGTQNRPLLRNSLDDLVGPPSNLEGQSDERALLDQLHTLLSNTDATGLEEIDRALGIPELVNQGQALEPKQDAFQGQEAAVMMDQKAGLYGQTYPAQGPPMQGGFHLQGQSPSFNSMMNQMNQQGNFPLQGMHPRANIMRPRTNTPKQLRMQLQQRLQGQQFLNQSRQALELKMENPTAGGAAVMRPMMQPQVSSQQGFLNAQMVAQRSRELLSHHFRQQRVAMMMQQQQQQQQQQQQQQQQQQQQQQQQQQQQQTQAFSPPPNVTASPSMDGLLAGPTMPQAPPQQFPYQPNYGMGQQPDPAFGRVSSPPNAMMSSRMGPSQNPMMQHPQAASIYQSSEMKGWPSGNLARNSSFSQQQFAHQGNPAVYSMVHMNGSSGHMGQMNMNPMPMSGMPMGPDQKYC

SMILES	inhibition
COc1ccc(C(C(=O)NC2CCCCC2)N(C(=O)CCl)c2ccc(OC)cc2)cc1 (stereo not given)	64.4% (active)
COc1cccc(/C=N/Nc2nc3ccccc3n3cnnc23)c1O	13.4% (inactive)
COc1ccc(CN(C)C(=O)c2cccc(NC(=O)CC3SC(N4CCCCC4)=NC3=O)c2)c(OC)c1 (stereo not given)	26.9% (inactive)
COC(=O)c1cc(S(=O)(=O)NCCc2ccc(Cl)cc2)c[nH]1	29.2% (inactive)
CCOC(=O)c1c(Nc2ccccc2OCCOC)n[nH]c1C	-0.73% (inactive)
O=C(NCc1cccs1)C1CCCN(C(=O)Nc2ccccc2)C1 (stereo not given)	17.7% (inactive)
CC(=O)c1c(C)[nH]c(C(=O)OCC(=O)Nc2c(C)cccc2C)c1C	16.8% (inactive)
CC1Cc2cc(-c3csc(NC(=O)Cc4ccccc4)n3)ccc2N1S(C)(=O)=O (stereo not given)	23.8% (inactive)
O=C(Nc1ccc(N2CCN(c3ncccc3C(F)(F)F)CC2)nc1)c1cccs1	-7.92% (inactive)
CCCCc1nc2ccccc2c(N)c1CCC (tested in a mixture with another compound)	8.62% (inactive)
CCOC(=O)c1c(NC(=S)N2CCN(C)CC2)sc2c1CCN(C(=O)OCC)C2	35.5% (inactive)
COc1ccc(C(C(=O)NC2CCCCC2)N(C(=O)CCl)c2ccc(Cl)cc2)cc1 (stereo not given)	54.1% (active)
CC1CN(Cc2ccccc2)c2nc3c(c(=O)n(CC(N)=O)c(=O)n3C)n2C1 (stereo not given)	0.26% (inactive)
C=CCn1c(NCCc2ccccc2)nc2c1c(=O)n(C)c(=O)n2C	4.32% (inactive)
Cc1ccccc1NC(=O)C(=Cc1ccc(C(=O)O)cc1)C(=O)Nc1ccccc1C	27.8% (inactive)
Cc1ccc(S(=O)(=O)Nc2ccc3c(c2)OCCO3)cc1C	24.1% (inactive)
FC(F)(F)c1cccc(-c2nc3nc(Cl)c(Cl)nc3[nH]2)c1	-12% (inactive)
Nc1nc(NCc2ccco2)nc(N2CCCCCC2)c1[N+](=O)[O-]	-0.71% (inactive)
CC(=O)Nc1ccc(S(=O)(=O)NCCSCc2ccccc2Cl)cc1	12.3% (inactive)
Cc1ccc(-n2c(Cl)c(Cl)nc(Cl)c2=O)cc1	45.3% (active)

SMILES	inhibition
CCC(C)(CC(=O)O)CC(=O)Nc1cc(C(F)(F)F)cc(C(F)(F)F)c1 (stereo not given)	9.02% (inactive)
CCN(CC)c1ccc(/C=N/NC(=O)c2cnccn2)c(O)c1	45.2% (active)
COc1cc(/C=C2/SC(=S)N(c3ccccc3)C2=O)ccc1Oc1nc(N2CCOCC2)nc(N2CCOCC2)n1	4.82% (inactive)
O=C(CCc1ccccc1)N/N=C/c1cc(Br)ccc1O	24.5% (inactive)
COCC(C)NS(=O)(=O)c1ccc(C(=O)NC(Cc2ccccc2)c2ccccc2)cc1 (stereo not given)	17.7% (inactive)
Nc1nc(CCl)nc(N(c2ccccc2)c2ccccc2)n1	18.4% (inactive)
COc1ccc(CN(Cc2cccn2C)S(=O)(=O)c2ccc(C)cc2)cc1	1.22% (inactive)
CC(=O)N(Cc1ccc(F)cc1)C1=C(NCc2ccccc2)C(=O)c2ccccc2C1=O	30.9% (inactive)
COc1cccc(-c2c(C(=O)N/N=C/c3ccncc3)nnn2-c2nonc2N)c1	3.64% (inactive)
Cc1ccc(O)c(C(=O)c2cnc3c(c2)COc2ccccc2-3)c1	-8.22% (inactive)
CC(=O)c1cc(CC=C(C)C)c(O)c(CC=C(C)C)c1O	4.99% (inactive)
CCOC(=O)c1c(C)[nH]c(C(=O)N/N=C\c2ccccc2O)c1C	11.6% (inactive)
CC(C)(C)c1cc(C(=O)N/N=C/c2ccccc2O)n(-c2ccccc2)n1	35.7% (inactive)
O=C(N/N=C/c1ccccc1O)c1ccncc1	14.8% (inactive)
O=C(Nc1cccc(S(=O)(=O)N2CCCCC2)c1)c1ccc(S(=O)(=O)C(F)F)cc1	3.35% (inactive)
Cc1nc(SCC(=O)NNC(=O)c2ccc(F)cc2)c2ccccc2n1	-5.28% (inactive)
Cc1nc(Nc2nc(CSc3nc4ccccc4[nH]3)cc(=O)[nH]2)nc2ccccc12	-5.42% (inactive)
CCOc1c(Br)cc(CNC2CCCCCCC2)cc1OC	-5.01% (inactive)
C=C[C@@H]1c2c(F)cccc2N(S(=O)(=O)c2ccc(C)cc2)[C@H](c2ccc(OC(C)=O)cc2)C1(C#N)C#N	10.4% (inactive)
COc1ccc(N2CCN(c3nc(NCCc4ccc(OC)c(OC)c4)nc(OC)n3)CC2)cc1	6.14% (inactive)
